Some test systems named below: T-47D breast; BT-549 breast; MDA-MB-435 melanoma; SW-620 colon; MCF7 breast; HCT-116 colon; HCC-2998 colon; KM12 colon.
Holding throughout (test): NCI-60 one-dose screen, 48 h (100 = growth as untreated, 0 = no growth, -100 = all killed)

The structures appear in SMILES notation. “And” between values parts separate entries of the source, which are not always exact repeats. Equal entries are not always repeated. The panel holds about 83,000 compounds, 20% with a hit somewhere; the sample as a whole holds those more often.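 The endpoint reported here, percent growth, reads 100 for growth as untreated, 0 for no net growth and -100 for all cells dead.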 Unmarked numbers belong to inactive results. The source made the active and inactive calls. Rule for the calls: active = growth percent below 10; inactive = the rest.

With `COc1ccc(C(=O)/C=C/c2ccc(OCc3ccc(Cl)cc3)cc2)cc1OC`, the growth is 73.8% in the experiment with T-47D breast (10 µM); 41.5% with T-47D breast (100 µM); 115% in the experiment on BT-549 breast (10 µM); 22% in the experiment with BT-549 breast (100 µM); 90.7% with MDA-MB-435 melanoma (10 µM); 43.7% with MDA-MB-435 melanoma (100 µM). Further, the growth in the experiment with SW-620 colon (10 µM) is 103%; with SW-620 colon (100 µM), 9.15% (active); in the experiment on MCF7 breast (10 µM) it was 84.2%; in the experiment with MCF7 breast (100 µM), 9.31% (active); in the experiment on HCT-116 colon (10 µM), 90.2%; in the experiment on HCT-116 colon (100 µM) it was -25.8% (active). In addition, the growth with HCC-2998 colon (10 µM) is 101%; with HCC-2998 colon (100 µM), 44%; with KM12 colon (10 µM), 90.7%; in the experiment with KM12 colon (100 µM), 21.4%.

Regarding `[Cu+].[NH-][C@H]1C[N-]C(=O)[C@H]([C@H]2CCN=C(N)N2)[N-]C(=O)/C(=C\NC(N)=O)[N-]C(=O)[C@H](CNC(=O)C[C@@H](N)CCCN)[N-]C(=O)[C@H](CO)[N-]C1=O`, the growth in the experiment with T-47D breast (10 µM unless noted) was 89.5%; in the experiment with BT-549 breast (10 µM unless noted) it was 104%; with MDA-MB-435 melanoma (10 µM unless noted) it was 94.3%; with SW-620 colon (10 µM unless noted), 91.7%; in the experiment with MCF7 breast (10 µM unless noted), 101%; with HCT-116 colon (10 µM unless noted), 97.4%. Moreover, the values for the growth in the experiment on HCC-2998 colon (10 µM unless noted) and in the experiment with KM12 colon (10 µM unless noted) were 110% and 101%, respectively.

For `O=c1oc2c(Br)cc(Br)cc2cc1-c1cc(-c2ccc(-c3cc(-c4cc5cc(Br)cc(Br)c5oc4=O)nc(-c4cc5cc(Br)cc(Br)c5oc4=O)c3)cc2)cc(-c2cc3cc(Br)cc(Br)c3oc2=O)n1`, the growth in the experiment with T-47D breast (10 µM unless noted) was 98.9%; with BT-549 breast (10 µM unless noted), 112%; in the experiment on MDA-MB-435 melanoma (10 µM unless noted), 114%; in the experiment on SW-620 colon (10 µM unless noted) it was 100%; in the experiment on MCF7 breast (10 µM unless noted) it was 98%; with HCT-116 colon (10 µM unless noted) it was 99.3%. The growth is 102% in the experiment on HCC-2998 colon (10 µM unless noted) and 96.1% in the experiment with KM12 colon (10 µM unless noted).

As for `Nc1ccc(-c2ccc(N)c(Br)c2)cc1Br`, the growth is 40.9% in the experiment with T-47D breast (10 µM unless noted); 34% in the experiment with BT-549 breast (10 µM unless noted); 1.83% (active) with MDA-MB-435 melanoma (10 µM unless noted); 47% in the experiment on SW-620 colon (10 µM unless noted); 17.9% with MCF7 breast (10 µM unless noted); 23.6% with HCT-116 colon (10 µM unless noted). For the same compound, the growth in the experiment with HCC-2998 colon (10 µM unless noted) was 64.6%; in the experiment with KM12 colon (10 µM unless noted), 37.3%.

For the compound `COc1ccc(-c2nnc3n(C)c(=O)c4ccccc4n23)cc1O`, the growth in the experiment on T-47D breast (10 µM unless noted) was 30.2%; with BT-549 breast (10 µM unless noted), 41.4%; with MDA-MB-435 melanoma (10 µM unless noted) it was -40.8% (active); in the experiment on SW-620 colon (10 µM unless noted), 23.9%; in the experiment with MCF7 breast (10 µM unless noted), 18.2%; in the experiment on HCT-116 colon (10 µM unless noted), 13.1%. Also, the growth in the experiment on HCC-2998 colon (10 µM unless noted) was 33.7%; in the experiment on KM12 colon (10 µM unless noted), 24.2%.

Regarding `C/C=C(/C)C(=O)O[C@@H]1CC(C)(C)CC2C34OC(=O)[C@@]21CC[C@@]3(C)[C@]1(C)CCC2C(C)(C)C(=O)CC[C@]2(C)C1C[C@@H]4Cl` (stereo not given in full), the growth in the experiment on T-47D breast (10 µM unless noted) is 99.1%; in the experiment on BT-549 breast (10 µM unless noted), 108%; in the experiment on MDA-MB-435 melanoma (10 µM unless noted), 102%; in the experiment on SW-620 colon (10 µM unless noted) it was 96.7%; in the experiment on MCF7 breast (10 µM unless noted), 97.6%; with HCT-116 colon (10 µM unless noted), 86.2%. Further, the growth is 102% with HCC-2998 colon (10 µM unless noted) and 104% in the experiment with KM12 colon (10 µM unless noted).

Regarding `O=C(NNc1ccccc1)c1ccccc1`, the growth in the experiment with T-47D breast (10 µM unless noted) is 56.5% and 36.8%; in the experiment with BT-549 breast (10 µM unless noted), 105% and 72.2%; in the experiment on MDA-MB-435 melanoma (10 µM unless noted), 69.4%; in the experiment with SW-620 colon (10 µM unless noted) it was 57.1% and 45.7%; in the experiment with MCF7 breast (10 µM unless noted) it was 82.9% and 90.4%; with HCT-116 colon (10 µM unless noted), 79.6% and 68.5%. Also, the growth in the experiment on HCC-2998 colon (10 µM unless noted) was 85.6%; in the experiment with KM12 colon (10 µM unless noted) it was 33.5%.

For the compound `O=C(CCl)N(O)c1ccc(/C=C/c2ccccc2)cc1`, the growth in the experiment on T-47D breast (10 µM unless noted) is 63.8% and 59.5%; in the experiment on BT-549 breast (10 µM unless noted), 73.5% and 62.4%; with MDA-MB-435 melanoma (10 µM unless noted), 97.2% and 90%; with SW-620 colon (10 µM unless noted), 74.3% and 53.5%; in the experiment with MCF7 breast (10 µM unless noted), 49.2% and 42.5%; in the experiment on HCT-116 colon (10 µM unless noted), 69.1% and 51.7%. Besides, the growth in the experiment with HCC-2998 colon (10 µM unless noted) was 75.7% and 89.3%; in the experiment on KM12 colon (10 µM unless noted) it was 102% and 91.6%.

As for `Clc1ccc2c(NCCN3CCN(c4ccnc(N5CCCC5)n4)CC3)ccnc2c1`, the growth in the experiment on T-47D breast (10 µM unless noted) was 2.2% (active); in the experiment on BT-549 breast (10 µM unless noted) it was 75.8%; in the experiment on MDA-MB-435 melanoma (10 µM unless noted), 15.2%; with SW-620 colon (10 µM unless noted) it was 12.9%; in the experiment with MCF7 breast (10 µM unless noted) it was 12.3%; with HCT-116 colon (10 µM unless noted), 4.45% (active). For the same compound, the results for the growth in the experiment with HCC-2998 colon (10 µM unless noted) and with KM12 colon (10 µM unless noted) were 0.613% (active) and 54.3%, respectively.

For the compound `CN1CCN(Cc2ccc(NC(=O)c3cccc(C#Cc4c(N)ncc5ccc(F)cc45)c3)cc2C(F)(F)F)CC1`, the growth with T-47D breast (10 µM unless noted) is 14.8%; in the experiment with BT-549 breast (10 µM unless noted), 28.5%; with MDA-MB-435 melanoma (10 µM unless noted) it was -95.9% (active); with SW-620 colon (10 µM unless noted), -91.6% (active); with MCF7 breast (10 µM unless noted), -80.9% (active); with HCT-116 colon (10 µM unless noted), -93.1% (active). For the same compound, the values for the growth in the experiment on HCC-2998 colon (10 µM unless noted) and in the experiment on KM12 colon (10 µM unless noted) were -86.8% (active) and -82.1% (active), respectively.

As to `NNCCc1ccccc1`, the growth in the experiment on T-47D breast (10 µM unless noted) was 106% and 95.2%; in the experiment on BT-549 breast (10 µM unless noted), 103% and 107%; in the experiment with MDA-MB-435 melanoma (10 µM unless noted) it was 109% and 97.2%; in the experiment on SW-620 colon (10 µM unless noted), 106% and 94.6%; in the experiment with MCF7 breast (10 µM unless noted), 98.5% and 86.6%; with HCT-116 colon (10 µM unless noted) it was 103% and 93.5%. Besides, the growth is 110% and 98.5% with HCC-2998 colon (10 µM unless noted); 111% and 99.5% in the experiment with KM12 colon (10 µM unless noted).

With `CCCCCCCCN(CCCCCCCC)CC(O)c1cc(Cl)ccc1OC` (stereo not given), the growth is 51% with T-47D breast (10 µM unless noted); 102% in the experiment with BT-549 breast (10 µM unless noted); 83.6% in the experiment with MDA-MB-435 melanoma (10 µM unless noted); 67.2% in the experiment on SW-620 colon (10 µM unless noted); 54.7% in the experiment with MCF7 breast (10 µM unless noted); 35.7% in the experiment with HCT-116 colon (10 µM unless noted). For the same compound, the growth in the experiment on HCC-2998 colon (10 µM unless noted) is 51.7%; in the experiment with KM12 colon (10 µM unless noted), 61.8%.

As to `Oc1ccccc1C=Nc1ccc(N2CCN(c3ccccc3)CC2)cc1`, the growth is 81.7% in the experiment on T-47D breast (10 µM unless noted); 54.8% in the experiment with BT-549 breast (10 µM unless noted); 96.5% with MDA-MB-435 melanoma (10 µM unless noted); 110% with SW-620 colon (10 µM unless noted); 84% with MCF7 breast (10 µM unless noted); 87.1% in the experiment with HCT-116 colon (10 µM unless noted). Also, the figures for the growth in the experiment on HCC-2998 colon (10 µM unless noted) and in the experiment with KM12 colon (10 µM unless noted) were 90.2% and 103%, respectively.

As for `C=CCNC(=O)Cc1c(-c2ccc(OC)cc2)oc2c(OC)c3c(c(OC)c12)OCO3`, the growth with T-47D breast (10 µM unless noted) is 101%; in the experiment on BT-549 breast (10 µM unless noted) it was 100%; in the experiment with MDA-MB-435 melanoma (10 µM unless noted), 103%; in the experiment on SW-620 colon (10 µM unless noted) it was 103%; in the experiment on MCF7 breast (10 µM unless noted) it was 83.9%; in the experiment with HCT-116 colon (10 µM unless noted) it was 92.8%. The results for the growth in the experiment with HCC-2998 colon (10 µM unless noted) and in the experiment on KM12 colon (10 µM unless noted) were 116% and 96.2%, respectively.

(Values after PubChem BioAssay (NCI).)
